The values that follow come from PubChem BioAssay AID1159506 (National Center for Advancing Translational Sciences (NCATS), 2015).

Over roughly 59,000 sequences, the read-out has its median near -0.00055; the lowest 2% begin near -2. Many of the other results were omitted from the sample, so the lowest values are more common in it than they were.

A short description of the test: Identification of proteins required for the processing of the EWS-FLI1 nascent transcript.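 Also: robust z of luciferase light less the median z of siRNAs with the same seed.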 As to conditions: TC32 Ewing sarcoma NR0B1-luc vs CMV-luc (EWS-FLI1 target promoter against control promoter), 48 h; screened at 20 nM (by protocol). A digest of the protocol: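 Three siRNAs per gene, each in a separate well at 20 nM, were transfected into TC32 cells bearing either reporter construct. Luminescence was measured two days on, and per-gene comparison relied on seed-corrected Z values.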
As for AGACUGUAAAAGAUCUGUG against CCDC106, the seed-corrected z-score is -0.709. On to AAUCGUACACUCUCCGUAG against CHST2, for which the seed-corrected z-score is -1.01. In the case of UCACUUAGCAGGCUCUCUG against DDIT4L, the seed-corrected z-score was -0.677. With ACCGUUAAACUUGUAAUCG against ZFYVE9 the figure was 0.0151; with AUAGAUGCGAUCUAUGAGC against TRE17, 0.156; with UGGUUGUACGCGAUGUCCG against FZD1, -3.54.

In turn, UGCUGCAAGAGGUUAUUCC against HAS1 registered a seed-corrected z-score of 0.441.

For UAAUUGUCAGCUGAUUGUC against CDC6, the seed-corrected z-score was -0.689. In turn, UCACCGUUCCAUUCAAGUC against IKBKB registered a seed-corrected z-score of 0.0239. With UUUGGGAAAGUAGCUAUCA against LINC01124 the figure was -2.24; with AUUGGAGCAAGACUUUUAG against BDKRB1, -0.291; with UUCAGCUAUAAAGUAAAGC against IL18, -13. As to AAGGCUCCAAUGAUAAGUG against NRG4, the seed-corrected z-score is -0.154. Take UCGCUUUCCUCCAGGGUAC against GNRH2: the seed-corrected z-score is -0.382. With AAAGCUGCGUCUUGUCUCG against LDLRAD2 the figure was -3.83. With UAAGAACCCACAGUAUUGA against FBLN2, the seed-corrected z-score was found to be 0.31. UAAAUAAUAUUGCACAUAC against FAM228A showed a seed-corrected z-score of 0.618. With UUGAAUUUAAGAGAAAGGA against NPR3 the figure was 0.283. With AUAGUCAGCUGUGCUCUGC against FLJ16423 the figure was -0.343. UUAGCAUGCAAAAUCGCCC against CWC22: the seed-corrected z-score was -3.73. With UAGGGUGAGUCAAUAAUGG against CSTF2T the figure was -0.0525. The result for AUCUUUAUCAUUGGGCAGG against SCAF1 reads -0.941. Consider UUAUAAAUCCCUUUCACCG against CASP9, for which the seed-corrected z-score is -0.324. On to UAUGUCUUUCAGACUGACC against RPTN, for which the seed-corrected z-score is -1. As to UUUCGGCACUGCAAAGUCG against ATP10A, the seed-corrected z-score came to 0.235. With UCCUGCUUCAUAUCUUCUG against C19orf66 the figure was -3.54. With UUACUGAGGAAGUUUCUUU against CD99L2 the figure was -0.781; with UCCCUGGUAAAGUAUAGUC against EGFEM1P, -1.34. The result for UUUCCGUCUGUCUUCUUCC against DCAF4 reads 0.00663; that for UUACUAAAGACUGACAACC against ZNF208, -0.0968. For the sequence UACUGCUUCGUAUCUGUCC against PIH1D2, the seed-corrected z-score was -2.13. The result for AUAGGACUGACAGUGUUCA against STAC3 reads 1.13.

Regarding UUUCAUUCGGUGAAAGUCC against MTFR1L, the seed-corrected z-score is -0.547. In turn, UAAUUCACUAACUUCAAGC against SLC37A3 came in with a seed-corrected z-score of 0.139. In turn, UGGGUGUCCAUUCUCGAGC against PPP1R18 showed a seed-corrected z-score of 1.72. With UUUUGGGUGUGGACCUUGC against NPFF the figure was 0.585. Consider ACAGUGGAAACCUCACUUC against FOXP3, for which the seed-corrected z-score came to 0.0552.

AUUCUUAUCCAUCCGAUCC against CTTN: the seed-corrected z-score was -0.272.

Sequence UCAUUUUACCUCUUCCAUC against GADL1 showed a seed-corrected z-score of 0.676. UCUGCUUCACCAGUUACUC against HNRNPH1: the seed-corrected z-score is -2.08. Sequence UGAUAAACCACAGCAACUC against TYMS returned a seed-corrected z-score of 1.01. Consider UUUGAUACCUCCUUUACCC against HELB, for which the seed-corrected z-score was found to be 0.388. The result for UCUCUGCUAACGAUAACUC against PIWIL1 reads -0.0232; that for UAACCUGCUCAAAAGAAUG against ACSL6, 0.714; that for UAAAGUACAGCUCGGUUUG against OOSP2, 0.436. For UUUGUUGAAGGUUUCACUG against ZMYND15, the seed-corrected z-score was found to be 1.4. With UCGAUAGUCAUCAAAGAUC against VWC2L the figure was -2.99; with UACUGGUAAAAGGUGUUCC against C6orf58, 0.5. The result for UUCUGCUUCUGUAUUAUCC against SAP30BP reads -2.11; that for UAGUGUACUCUAGAGCCCG against PLEKHG4, 0.519. The result for AAUACUCUCAGUUCGAAUG against TXNDC15 reads 0.939; that for AUUGCAAAAGUAGAUUUAC against RPL26P30, 0.181; that for AAAUCUGCACUCUUGGUCA against RGS11, -2.54. Turning to UAUAAGUCUGGGAUAUCUG against CATSPERD, the seed-corrected z-score was -0.549. The result for UUCCGGAUAGCCUACAUCC against USP36 reads -0.445.

As for CAGGUAGAACGUGUCGUCC against ENDOG, the seed-corrected z-score is 0.88.

UAAUGCUUGAGGCACUUGG against CALHM2: the seed-corrected z-score is 0.134. The result for UGAGAGUUCAUAGCGUAUC against RCE1 reads -0.494. With UAGAUGCUCAGGGAUCACC against AS3MT the figure was 1.06; with UUGUAGACCAUGUUGGAGC against POLE, -0.71; with UAUCUAAUUGAUGACAUGC against ETAA1, 0.0808. The result for UUGAGUUUGUCACAGUUUC against SH3BP2 reads 0.349; that for UGUGGUACCAGGCUGCUUG against PAQR8, -2.42. Sequence AUCGAUCUAGUUUAAUUCC against DGKE returned a seed-corrected z-score of -0.537. With UUCUGGAGCAGACCUGUCC against DKK4 the figure was 0.057.

Turning to UUCACAACAGGGUGGAGCC against FAM110A, the seed-corrected z-score is -0.481. The result for UCUGCACUUGUCAAUAUCC against MED10 reads -0.53.

Regarding UAGUCAACAAUGUCACAUC against ELOVL7, the seed-corrected z-score is -0.576. In turn, UUGGGUCAAUCCAUUUCUC against C10orf55 registered a seed-corrected z-score of 0.749. The result for UUGACGGUAAUAUCUGUCC against SMU1 reads -3.14; that for UCGAUGAACAACCAUAUGC against PRKAA2, 0.499. For the sequence UCUCGGUCGAUGAAGUACC against KCTD7, the seed-corrected z-score is -3.05. In turn, UCAUUUAGCUUUACCACCC against AHCYL1 yielded a seed-corrected z-score of 0.0585. The result for UAACCGACUGGGUAGAGCG against EMC4 reads 0.348; that for UGUAGUACGCUCUUGUUCU against GOLGA8EP, -0.41. With UUUCAUUGAAGCGGAAGCG against CRYGD the figure was 0.834; with AUAGGUGCAAGGCUUGUGC against C1orf56, -2.01; with AAGGGCAAAGGAGUGAGGC against LOC100289495, -0.199. The result for UUCGAGCUUUCUUAUGUCC against SLC12A6 reads -0.303; that for UUUUAUUUUCACAGUAGCA against LOC441239, 0.865; that for AUCGUCAUAUCUACCAUUG against USP34, -1.15. In turn, UUGUUGGACAAGUCGAUGG against LRRC57 yielded a seed-corrected z-score of 0.339. For the sequence AAGCCUCACAGUACUGCGC against NSMCE3, the seed-corrected z-score was -2.76. The result for UAGUGGAUAUAUCUCGGCC against YLPM1 reads 0.196; that for UACAGUGCAGGAUCUUCUC against NBL1, -0.461.
